Assay outcomes deposited in PubChem BioAssay by National Center for Advancing Translational Sciences (NCATS).
Rows were chosen to be rich in hits. Some 1.3% of all compounds tested hit in one or more screens of this group.
USP1 inh: USP1/UAF1 (human) deubiquitinase inhibition; O94782; recombinant USP1/UAF1, Ub-Rhodamine cleavage fluorescence; Potency, µM (highest dose often 57.1 µM), for the others: at the highest dose activity change, negative = inhibition, actives largely listed as inhibitors; actives 0.23% (n = 390,000); also: % is scaled to controls: 0 for no effect and ±100 for the full control effect; nearly all actives have a fitted effect of over 60% in size
Target sequence (O94782 whole entry, looked up): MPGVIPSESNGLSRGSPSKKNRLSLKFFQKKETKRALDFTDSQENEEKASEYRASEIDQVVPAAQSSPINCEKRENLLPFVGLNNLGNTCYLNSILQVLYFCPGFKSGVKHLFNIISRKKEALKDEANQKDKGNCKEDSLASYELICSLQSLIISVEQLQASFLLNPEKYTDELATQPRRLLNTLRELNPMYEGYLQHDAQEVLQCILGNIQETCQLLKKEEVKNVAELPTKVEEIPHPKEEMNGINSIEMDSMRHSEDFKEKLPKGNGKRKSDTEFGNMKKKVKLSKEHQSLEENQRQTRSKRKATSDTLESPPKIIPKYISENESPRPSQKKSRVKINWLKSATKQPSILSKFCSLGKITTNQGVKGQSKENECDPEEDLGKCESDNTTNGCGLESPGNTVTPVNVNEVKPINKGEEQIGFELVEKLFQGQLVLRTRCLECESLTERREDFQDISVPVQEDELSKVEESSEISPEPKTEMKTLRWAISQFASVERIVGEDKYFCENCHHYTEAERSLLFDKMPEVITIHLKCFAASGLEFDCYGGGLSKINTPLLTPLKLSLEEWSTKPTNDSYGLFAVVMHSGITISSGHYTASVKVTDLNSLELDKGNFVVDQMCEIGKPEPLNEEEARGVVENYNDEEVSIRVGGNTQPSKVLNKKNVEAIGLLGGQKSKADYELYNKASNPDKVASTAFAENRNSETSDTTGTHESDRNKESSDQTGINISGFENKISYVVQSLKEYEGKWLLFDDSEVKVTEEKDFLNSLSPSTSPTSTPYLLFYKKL
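USP1/UAF1 complex at 1 nM was preincubated with compound for 15 min at room temperature, then Ub-Rho substrate (150nM final) was added. Fluorescence (480/540 nm) was read kinetically, 6 reads every 60 seconds.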
EPAC1 antag: blocks human EPAC1 exchange factor; actives 0.14% (n = 360,000); Potency, µM (highest dose often 115 µM), for the others: at the top dose activity change, negative = inhibition, usual class: inhibitors; EPAC1 GEF assay, Rap1b-BODIPY-GDP exchange fluorescence; AID 720709;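 also: plate controls were vehicle for no effect and positive control for full effect; nearly all actives have a fitted effect of over 50% in size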
EPAC1 agonist: agonists of human EPAC1. EPAC1 agonist qHTS, biochemical assay; response scale: 100% = response to 6.5 mM cAMP. actives 0.073% (n = 360,000). Potency, µM (doses to about 154 µM), for the others: top-dose activation, actives largely listed as activators. O95398; also: nearly all actives have a fitted effect of over 60% in size
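Nucleotide exchange by EPAC1 (100 nM) on Rap1B–BODIPY-GDP (250 nM) in the presence of 50 uM GDP is tracked fluorescently at 480/540 nm over 30 min. Signals are normalized to a 6.5 mM cAMP control.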
EPAC2 antag: EPAC2 (human) antagonism. actives 0.18% (n = 360,000). Potency, µM (series often up to 114 µM), inactives show at the top dose activity, negative = inhibition, actives largely listed as inhibitors. EPAC2 GEF exchange of Rap1B-BODIPY-GDP, fluorescence. Q8WZA2; also: % is scaled to controls: 0 for no effect and ±100 for the full control effect; nearly all actives have a fitted effect of over 45% in size
EPAC2 agonist: EPAC2 (human) agonism; Q8WZA2; EPAC2 activation, biochemical qHTS; response scale: 100% = 6.5 mM cAMP response; Potency, µM (titrated, usually from 154 µM), inactives show top-dose activation, usual class: activators; actives 0.079% (n = 360,000); also: nearly all actives have a fitted effect of over 50% in size
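EPAC2 (100 nM) mixed with Rap1B loaded with BODIPY-GDP (250 nM) plus 50 uM unlabeled GDP; compounds pinned in, 5 min RT, then read every 5 min for 30 min (ex 480, em 540 nm). Normalized to cAMP control.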
12-LOX inh: inhibitors of human 12S-lipoxygenase ALOX12. P18054. purified 12hLO, xylenol orange hydroperoxide absorbance. Potency, µM (highest dose often 108 µM), without a hit: at the highest dose activity change, negative = inhibition, usual class: inhibitors. actives 1.1% (n = 580,000). AID 1671190; also: % is scaled to controls: 0 for no effect and ±100 for the full control effect
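Purified human 12hLO at 150 nM in 25 mM Hepes, 0.01% Triton X-100, pH 7.0, preincubated 15 min at room temperature with compound. Reaction started with 40 uM arachidonic acid, 30 min at room temperature. Hydroperoxide measured by Fe-xylenol orange, 573/405 nm absorbance ratio.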
Active calls of the source: *; ? = inconclusive; nt = no result given; ! = a repeat was not active; [ ] = dose if it differs, or a comment. Calls follow the shape of the dose curve; as a rule, active = well fitted curve in the direction sought with a large enough effect; inconclusive = small, poorly fitted or top-dose-only effect, or another doubt; inactive = no such curve, though single readings can be large; an effect the other way counts as inactive or inconclusive. Potency is read from the fitted curve at half-maximal effect.

SMILES	USP1 inh	EPAC1 antag	EPAC1 agonist	EPAC2 antag	EPAC2 agonist	12-LOX inh
CC(C)Nc1ncnc2c1CN(C1CCCNC1)C(=O)CN2C (centres undefined)	nt	nt	nt	nt	nt	3.98µM*
CCNC(=O)NC(=O)CSc1nc2ccccc2c(=O)n1-c1ccc(F)cc1F	nt	nt	nt	nt	nt	8.1%
COc1ccc2nc([C@H]3CCN(Cc4cccc(OC(F)(F)F)c4)C3)[nH]c2c1	nt	nt	nt	nt	nt	40.0%[176 µM]
S=C(NCC1CCCCC1)Nc1ccc(Oc2ccccc2)cc1	-18.8%	-6.0%	-5.8%	-5.0%	3.0%	39.8µM*
CCCCN(C1CCS(=O)(=O)C1)S(=O)(=O)c1ccc(OC)c(C)c1 (centres undefined)	nt	nt	nt	nt	nt	9.4%
OC(CNCCc1ccc(C(F)(F)F)cc1)COC(c1ccccc1)c1ccccc1 (centres undefined)	-12.2%	-21.5%	-3.8%	-8.7%	8.4%	14.1µM*
CCOc1ccc(C2CC(=O)N(c3cccc(C(F)(F)F)c3)C3=C2C(=O)OC3)cc1 (centres undefined)	nt	nt	nt	nt	nt	6.5%
Cc1ccc(-c2nc(CC(=O)NCc3ccccc3F)cs2)o1	nt	nt	nt	nt	nt	11.2µM*
COC(=O)C1=C(C)N(c2ccccc2)C(=O)CC1C(=O)Nc1ccc(F)c(F)c1 (centres undefined)	nt	nt	nt	nt	nt	-27.6%
CN(c1ccccc1)c1ccc2nnc(-c3cc(C(=O)Nc4ccccn4)ccn3)n2n1	nt	nt	nt	nt	nt	-10.7%[176 µM]
O=C(CNS(=O)(=O)Cc1ccccc1)NNc1ccccc1	nt	2.4%	3.4%	4.9%	6.7%	39.8µM*
CN(CC(=O)NC(=O)NC1CCCC1)Cc1ccc(C(F)(F)F)cc1	nt	nt	nt	nt	nt	-21.5%
C/C(=N\Nc1ccc(C(=O)O)cc1)c1ccc(Cl)s1	?	-6.0%	-5.1%	?	-3.6%	-7.5%
CC1(Cc2ccccc2OC(F)(F)F)C(=O)Nc2ccc(OC(F)(F)F)cc21 (centres undefined)	nt	?	-28.0%	?	-10.1%	-12.1%
Oc1c(I)cc(I)c2cccnc12	-34.1%	5.9%	-9.7%	-14.9%	0.3%	31.6µM*!
Cc1cccc(N=C2NC(=O)/C(=C/C=C/c3ccco3)S2)c1C	-18.3%	?	10.8%	-0.8%	3.4%	10µM*
NCCCC[C@@H](C(=O)NCCCCCCCCCCC(=O)N1CCNCC1)n1cc(CCO)nn1	-4.5%	-2.0%	6.1%	3.8%	9.1%	?
NC(=O)c1ccccc1OCc1coc(-c2ccccc2)n1	nt	nt	nt	nt	nt	21.5%
CCc1ccc2oc(C(=O)Nc3ccc(S(=O)(=O)Nc4cc(C)nc(C)n4)cc3)cc(=O)c2c1	nt	nt	nt	nt	nt	17.8µM*
N#CC1=C2SCN(Cc3ccco3)CN2C(=O)CC1c1ccc(Cl)cc1 (centres undefined)	-21.9%	-12.0%	4.4%	0.7%	10.1%	?
Cc1ccc(C2=NOC(=O)/C2=C\c2ccccc2)cc1	-22.0%	-23.3%	-7.5%	-14.5%	-5.4%	?
CS(=O)(=O)N(CC(=O)N1CCN(c2ccccc2)CC1)c1cccc(Br)c1	-12.5%	9.1%	1.4%	6.7%	7.2%	28.2µM*
Cc1ccc2[nH]c(=O)c(CN(C)C(=O)c3cccc(Cl)c3)cc2c1	nt	nt	nt	nt	nt	-21.1%
COc1ccc(/C=N/NC(=O)c2[nH]c3ccc(Br)cc3c2-c2ccccc2)c(C(=O)O)c1OC	-21.0%	79.4µM*	-24.5%	-14.1%	-7.5%	-0.9%
COC(=O)C1=C(O)/C(=C\c2ccc(CNS(=O)(=O)c3ccc(Cl)cc3)o2)N=C1C	-7.6%	-11.7%	14.0%	-6.5%	14.3%	50.1µM*
SMILES	USP1 inh	EPAC1 antag	EPAC1 agonist	EPAC2 antag	EPAC2 agonist	12-LOX inh
O=C(CSc1nc2ccccc2c(=O)[nH]1)c1cccs1	5.3%	-9.2%	4.7%	-1.7%	-1.6%	6.31µM*
COc1cccc(-c2ocnc2C(=O)NCc2cc(OC)ccc2OC)c1	nt	nt	nt	nt	nt	2.2%
CCC(C)NC(=O)C(=O)N1CCN(c2nc(C)c3c(c2C#N)CCCC3)CC1 (centres undefined)	nt	nt	nt	nt	nt	-6.9%
Oc1ccc(F)c2cccnc12	-13.2%	-11.2%	-14.1%	-15.3%	-5.4%	-29.2%
COc1ccc(CNc2ncnc3c2cnn3-c2ccc(C)c(C)c2)cc1	-22.3%	nt	nt	nt	nt	-25.4%
N#C/C(=C/c1cccc(O)c1)C(=O)NCc1ccc(Cl)cc1	-8.1%	-9.1%	8.0%	-4.0%	16.2%	-16.9%
NC(=O)c1c(NC(=O)c2ccc(F)cc2)sc2c1CCC2	-26.4%	-0.8%	-2.9%	5.0%	-2.6%	17.8µM*
CCC(C(=O)N1CCC(c2n[nH]c(=O)n2Cc2ccc(OC)cc2)CC1)c1ccccc1 (centres undefined)	nt	nt	nt	nt	nt	35.5µM*
O=C(Nc1c(-c2ccc3c(c2)OCO3)[nH][nH]c1=O)c1ccccc1	nt	35.5µM*	-6.3%	?	27.8%	28.2µM*
Cn1cnc2c1c(=O)n(CCCSCc1ccc(F)cc1Cl)c(=O)n2C	nt	nt	nt	nt	nt	-22.4%
N#CC(C#N)=C1C=C2C=C(N3CCOCC3)CCC2CC1 (centres undefined)	3.98µM*	151.9%	?	78.5%	56.2µM*	?
O=C1c2cccc3c(N4CCCCC4)ccc(c23)C(=O)N1CCO	?	-19.8%	0.0%	-0.5%	3.4%	?
CC1=C[C@@H](CC#N)[C@H](C(C)C)C[C@H]1CC(=O)NC1CCCCC1	nt	nt	nt	nt	nt	5.6%[176 µM]
O=C(CN1CCN(c2cc(-c3nc4ccccc4s3)c3ccccc3n2)CC1)N1CCOCC1	nt	nt	nt	nt	nt	-25.6%
CCSc1nc(-c2ccco2)ccc1C#N	-12.8%	-28.3%	-2.2%	-6.0%	4.0%	6.31µM*
O=C(NCC(c1ccco1)N1CCc2ccccc2C1)c1ccc(Br)cc1 (centres undefined)	-21.7%	-18.0%	4.5%	-0.6%	12.6%	11.2µM*
Cc1noc2c(NCC3CCOCC3)cc(-c3ccc(F)cc3)nc12	nt	nt	nt	nt	nt	56.2µM*
O=C(CSc1nc(-c2ccc(F)cc2)cc(C(F)(F)F)n1)NC1CCCCC1	nt	nt	nt	nt	nt	10.4%
C=CCN1C(=O)[C@H]2CCC=C[C@H]2[C@@H]1c1cccc(C)c1	-27.4%	3.2%	-13.6%	-18.0%	0.6%	?
COc1ccc(OC)c(NC(=O)COc2ccc(C(C)C)cc2-n2cnnc2)c1	nt	nt	nt	nt	nt	6.6%
